This is an account of results in PubChem BioAssay AID686970 (National Center for Advancing Translational Sciences (NCATS), 2013).

Molecules are shown by their SMILES. The whole screen tested about 360,000 compounds, of which about 6,000 (1.7%) were called active. Entries that show only a call come without a potency. Inconclusive results (about 8%) are left out. Calls follow the shape of the dose curve; as a rule, active = well fitted cell-killing curve with a large enough effect; inconclusive = small, poorly fitted or top-dose-only effect, or effect the other way; inactive = flat fitted curve, though single readings scatter. This excerpt belongs to a sample that is enriched for actives.
Potency is read from the fitted curve at half-maximal effect.

A short description of this assay: qHTS for induction of synthetic lethality in tumor cells producing 2HG: qHTS for the HT-1080-NT fibrosarcoma cell line.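 Also: NT is the 2HG producing partner of a matched IDH1 knockdown line; nearly all actives have a fitted effect of over 55% in size.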 Conditions: HT-1080-NT fibrosarcoma viability, CellTiter-Glo ATP luminescence, 48 h; series mostly up to 46.1 µM. In short, it runs like this: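 Toxicity toward the 2HG-producing NT line was scored as %Activity, normalised to DMSO and no-cell wells, from CellTiter-Glo luminescence after 48 hours' treatment.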
Take `COc1ccc(NC(=S)NCc2cccs2)c(OC)c1`: the Potency entry is “inactive”.
Under `Cc1cc([N+](=O)[O-])ccc1NS(=O)(=O)c1ccccc1` stands “inactive”; under `CCOc1ccc(CCN2C(=O)C(=O)N([C@@H](CC(C)C)CN3CCC[C@H]3CN3C(=O)C(=O)NC[C@@H]3Cc3ccccc3)C[C@@H]2CC(C)C)cc1`, “inactive”; under `COc1cccc(-c2nc3nc(C)cc(C)n3c2NC2CCCCC2)c1`, “inactive”.
Under `CCCCCc1c(-c2ccc(OC)c(OC)c2)ncn1CCc1ccccc1OC` stands 20.6 µM (active).
As for `Cc1cc(C)nc(S/C=C/C(=O)c2ccccc2)n1`, the Potency is 5.17 µM (active).
In the case of `CCCS(=O)(=O)NC(=O)C1(C)CCCN(C(=O)c2cc(C)on2)C1` (stereo not drawn) it was “inactive”; in that of `O=S(=O)(NCc1cccnc1)c1ccc(Br)s1`, “inactive”; in that of `O=C(O)c1ccccc1Cc1ccc(F)c2ccccc12`, “inactive”.
As to `CNc1cc(-c2c(OC)cccc2OC)ncn1`, the Potency entry is “inactive”.
In the case of `CCOc1ccc(C(CC(=O)O)NC(=O)Cc2ccccc2)cc1OC` (stereo not drawn) it was “inactive”.
In the case of `CCOC(=O)C(=Cc1ccccc1)C(=O)c1ccccc1` it was “inactive”; in that of `COCCCNC(=O)c1cccc2c(-c3ccc(O)c(OC)c3)coc12`, “inactive”; in that of `COc1ccccc1N1CCN(C(=O)c2ccc(Cl)c(S(=O)(=O)N3CCCC3)c2)CC1`, “inactive”.
Under `CC1CC(C)CN(CCCNC(=O)Cn2ncc3c([nH]c4ccccc43)c2=O)C1` (stereo not drawn) stands “inactive”.
On to `COc1cccc(-n2c(SCC(=O)NC3CCS(=O)(=O)C3)nc3ccccc3c2=O)c1` (stereo not drawn), for which the Potency entry is “inactive”.
In the case of `Nc1nnc(SCC(=O)Nc2ccc3nc(SCC(=O)Nc4ccccc4)sc3c2)s1` it was “inactive”; in that of `N#CCSc1ccccc1NC(=O)CN1C(=O)NC(CCc2ccccc2)C1=O` (stereo not drawn), “inactive”.
As to `Cc1nc(C(F)(F)F)ccc1C(=O)N1CCC1(C)C(=O)NS(=O)(=O)c1ccc(F)cc1F` (stereo not drawn), the Potency entry is “inactive”.
In the case of `CC(C)(O)C(=O)NN(C(=O)c1ccccc1)c1cccc(Br)c1` it was “inactive”.
In the case of `COC(=O)c1ccc2nc(-c3cccc(Br)c3)c(Cc3ccccc3C(F)(F)F)n2c1` it was “inactive”; in that of `O=C(Nc1cc(C(F)(F)F)ccc1Cl)C(=O)N1CCCCC1`, “inactive”.
Under `O=S1(=O)CC(N2CCN(CCO)CC2)CN1C1CCCC1` (stereo not drawn) stands “inactive”; under `CCC(CC)C(C(=O)NC1CCCC1)N1CCN(c2cc(C)nc3ccccc23)CC1` (stereo not drawn), “inactive”.
For `N=c1n(Cc2ccc(Cl)cc2)c2ccccc2n1CC(O)c1ccco1` (stereo not drawn), the Potency was 23.1 µM (active).
In the case of `Cc1ccc2sc(N(CCN(C)C)C(=O)/C=C/c3cccs3)nc2c1C` it was “inactive”.
Under `Cc1cc(Nc2ccc(C)c(C)c2)n2ncnc2n1` stands “inactive”; under `Cc1ccc(Cn2c(C)c(C(=O)NCc3ccccc3C(F)(F)F)sc2=O)cc1`, “inactive”; under `COC(=O)Cn1c2ccc(C)cc2c2nc(C)sc21`, “inactive”.
In the case of `Cc1cc(N)n2nc(-c3ccc(C(C)(C)C)cc3)cc2n1` it was 16.4 µM (active); in that of `NC(=O)Cn1cc(/C=N\NS(=O)(=O)c2ccccc2)c2ccccc21`, “inactive”.
Regarding `COC(=O)CC1=NN(c2ccccc2)C(=O)C1`, the Potency entry is “inactive”.
In the case of `Cc1cc(C)nc(SCc2ccccc2C#N)n1` it was “inactive”.
In the case of `COc1cc(C(C)=O)ccc1OC(C)C(=O)Nc1ccc(S(=O)(=O)N2CCCC2)cc1` (stereo not drawn) it was “inactive”.
`CC1=C(C(=O)N2CCOCC2)CC(CC(=O)NCc2cccc3ccccc23)C(=O)N1CCC1=CCCCC1` (stereo not drawn): the Potency entry is “inactive”.
Take `Cc1cccc(C=CC(=O)c2ccc(Cl)cc2)c1`: the Potency result is “inactive”.
Under `COc1ccc(/C=C(\C#N)c2c[nH]c3ccccc23)cc1` stands 0.411 µM (active).
Under `CCCCCc1c(C)nc(N2CCN(Cc3ccc4c(c3)OCO4)CC2)[nH]c1=O` stands “inactive”; under `COc1ncnc2c1ncn2CCCNCCN1CCOCC1`, “inactive”.
On to `N#Cc1ccc(C(=O)Nc2nc(-c3cccs3)c(C(=O)C(F)(F)F)s2)cc1`, for which the Potency is 2.91 µM (active).
In the case of `O=C1c2ccccc2C(c2nc3ccccc3[nH]2)N1c1ccccc1` (stereo not drawn), the Potency result was “inactive”.
In the case of `CCN1/C(=C/C(=S)Nc2ccccc2)Sc2ccccc21` it was 6.51 µM (active); in that of `COc1ccc(C(C(=O)NC2CCCCC2)N(C(=O)c2snc(C(N)=O)c2N)c2ccccc2OC)cc1` (stereo not drawn), “inactive”; in that of `COc1ccc(CN2CCC(C)(Oc3cccc(F)c3)C2)c2ccccc12` (stereo not drawn), “inactive”.
Regarding `CC(Nc1nc(C(F)(F)F)nc2ccccc12)c1cccs1` (stereo not drawn), the Potency is 20.6 µM (active).
Regarding `C[C@H]1CN([C@@H](C)CO)C(=O)c2cc(Br)cnc2O[C@H]1CN(C)S(=O)(=O)c1cccs1`, the Potency result is “inactive”.
Take `Cc1nc2c(OCc3ccc(Cl)cc3Cl)cccn2c1N(C)CC1CC1`: the Potency was 13 µM (active).
Consider `Cc1ccccc1C(OCC(O)CN1CCCCC1CCO)c1ccccc1` (stereo not drawn), for which the Potency entry was “inactive”.
In the case of `N#CCSc1nc(-c2ccccc2)nc2ccc(F)cc12`, the Potency entry is “inactive”.
Under `COc1ccc(CN2C[C@H]3CON(C)[C@H]3C[C@H]2c2ccc(-c3cccc(F)c3)cc2)cc1` stands “inactive”.
With `NC(=O)NC(CC(=O)NNC(=O)c1ccccn1)c1ccc(Cl)cc1` (stereo not drawn), the Potency result is “inactive”.
Under `COc1cccc(CNC(=O)c2n[nH]c3ccccc23)c1` stands “inactive”; under `COc1ccc(CNC(=O)Cc2ccc(-c3ccccc3)cc2)cc1OC`, 14.6 µM (active).
Under `CCCCNC(=O)C[C@@H]1C[C@@]2(C(=O)OC)CC(C)(C)CC=C2N(Cc2ccco2)C1=O` stands “inactive”; under `COc1ccc(C(C(=O)Nc2c(C)cccc2C)N2CCN(c3ccc(C)cc3)CC2)cc1` (stereo not drawn), “inactive”; under `Cc1c(C(=O)NCC2CC2)sc(=O)n1Cc1cccc(F)c1`, “inactive”.
In the case of `COc1cccc(CNC(=O)CN2C(=O)NC(Cc3ccccc3)(c3ccccc3)C2=O)c1` (stereo not drawn) it was “inactive”.
As for `Cc1cccc(-n2ncc(Cl)c(Cl)c2=O)c1`, the Potency was 5.8 µM (active).
With `COCCNc1nc(NCc2ccc(NC(C)=O)cc2)c2sccc2n1`, the Potency result is “inactive”.
Regarding `O=[N+]([O-])c1ccc(N2CCOCC2)cc1`, the Potency result was “inactive”.
Under `COc1ccc2[nH]c(=O)c(CN(Cc3nnnn3CCc3ccccc3)CC3CCCO3)cc2c1` (stereo not drawn) stands “inactive”; under `COc1ccc(-c2c(-c3ccc(OC)cc3O)nc(C)nc2C(F)(F)F)cc1`, “inactive”; under `C[C@@H]1Cn2cnc(C(=O)Nc3ccc(CNC(=O)OC(C)(C)C)cc3)c2C(=O)N1`, “inactive”.
